# ChEMBL document CHEMBL1961873, “Compounds: GSK PKIS; Assays: Nanosyn kinase panel” (2012)
# How the values were obtained:
# [1] = biological target: Tyrosine-protein kinase Fer (Homo sapiens) (UniProt P16591); conditions: at 1 µM
# [2] = biological target: Tyrosine-protein kinase Fes/Fps (Homo sapiens) (UniProt P07332); conditions: at 0.1 µM
# [3] = biological target: Tyrosine-protein kinase Fes/Fps (Homo sapiens) (UniProt P07332); conditions: at 1 µM
# [4] = biological target: Fibroblast growth factor receptor 1 (Homo sapiens) (UniProt P11362); conditions: at 0.1 µM
# [5] = biological target: Fibroblast growth factor receptor 1 (Homo sapiens) (UniProt P11362); conditions: at 1 µM
# [6] = biological target: Fibroblast growth factor receptor 2 (Homo sapiens) (UniProt P21802); conditions: at 0.1 µM
# [7] = biological target: Fibroblast growth factor receptor 3 (Homo sapiens) (UniProt P22607); conditions: at 0.1 µM
# [8] = biological target: Fibroblast growth factor receptor 3 (Homo sapiens) (UniProt P22607); conditions: at 1 µM
# [9] = biological target: Fibroblast growth factor receptor 4 (Homo sapiens) (UniProt P22455); conditions: at 0.1 µM
# [10] = biological target: Fibroblast growth factor receptor 4 (Homo sapiens) (UniProt P22455); conditions: at 1 µM
# [11] = biological target: Tyrosine-protein kinase Fgr (Homo sapiens) (UniProt P09769); conditions: at 0.1 µM
# [12] = biological target: Tyrosine-protein kinase Fgr (Homo sapiens) (UniProt P09769); conditions: at 1 µM
# [13] = biological target: Vascular endothelial growth factor receptor 1 (Homo sapiens) (UniProt P17948); conditions: at 0.1 µM
# [14] = biological target: Vascular endothelial growth factor receptor 1 (Homo sapiens) (UniProt P17948); conditions: at 1 µM
# [15] = biological target: Receptor-type tyrosine-protein kinase FLT3 (Homo sapiens) (UniProt P36888); conditions: at 0.1 µM
# [16] = biological target: Receptor-type tyrosine-protein kinase FLT3 (Homo sapiens) (UniProt P36888); conditions: at 1 µM
# [17] = tested on: T1, Receptor-type tyrosine-protein kinase FLT3 (Homo sapiens), P36888 [D835Y]; conditions: at 0.1 µM
# T1 sequence (whole entry): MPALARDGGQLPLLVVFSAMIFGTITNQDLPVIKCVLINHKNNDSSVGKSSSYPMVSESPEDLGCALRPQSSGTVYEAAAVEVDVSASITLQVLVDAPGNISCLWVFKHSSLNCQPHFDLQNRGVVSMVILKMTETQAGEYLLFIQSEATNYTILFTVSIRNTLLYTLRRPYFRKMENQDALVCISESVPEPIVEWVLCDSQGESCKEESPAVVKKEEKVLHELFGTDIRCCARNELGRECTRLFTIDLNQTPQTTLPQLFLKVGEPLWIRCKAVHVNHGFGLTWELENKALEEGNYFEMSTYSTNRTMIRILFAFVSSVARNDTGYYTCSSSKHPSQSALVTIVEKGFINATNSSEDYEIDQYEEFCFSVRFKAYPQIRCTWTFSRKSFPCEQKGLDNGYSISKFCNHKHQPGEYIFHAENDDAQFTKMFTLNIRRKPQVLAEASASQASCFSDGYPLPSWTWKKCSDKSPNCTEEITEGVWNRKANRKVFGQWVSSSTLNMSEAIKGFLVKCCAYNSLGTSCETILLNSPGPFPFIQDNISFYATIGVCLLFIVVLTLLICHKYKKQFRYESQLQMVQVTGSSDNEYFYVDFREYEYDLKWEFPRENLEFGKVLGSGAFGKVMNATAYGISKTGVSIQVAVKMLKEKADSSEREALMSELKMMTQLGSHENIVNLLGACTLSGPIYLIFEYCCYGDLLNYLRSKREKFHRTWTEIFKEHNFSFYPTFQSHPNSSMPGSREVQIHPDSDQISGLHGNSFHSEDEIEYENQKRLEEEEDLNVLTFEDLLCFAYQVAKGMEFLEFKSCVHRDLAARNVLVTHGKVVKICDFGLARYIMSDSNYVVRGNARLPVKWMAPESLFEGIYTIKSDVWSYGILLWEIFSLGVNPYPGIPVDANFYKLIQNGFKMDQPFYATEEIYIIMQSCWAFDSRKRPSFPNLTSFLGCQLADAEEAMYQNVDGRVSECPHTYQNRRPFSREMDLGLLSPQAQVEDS
# [18] = biological target: Non-receptor tyrosine-protein kinase TYK2 (Homo sapiens) (UniProt P29597); conditions: at 1 µM;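 further: values are mean percent inhibition of TYK2 kinase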
# [19] = biological target: T2, Tyrosine-protein kinase receptor TYRO3 (Homo sapiens) (UniProt Q06418); conditions: at 0.1 µM;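 further: reported percentages are averaged inhibition values of TYRO3 kinase activity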
# T2 sequence (whole entry): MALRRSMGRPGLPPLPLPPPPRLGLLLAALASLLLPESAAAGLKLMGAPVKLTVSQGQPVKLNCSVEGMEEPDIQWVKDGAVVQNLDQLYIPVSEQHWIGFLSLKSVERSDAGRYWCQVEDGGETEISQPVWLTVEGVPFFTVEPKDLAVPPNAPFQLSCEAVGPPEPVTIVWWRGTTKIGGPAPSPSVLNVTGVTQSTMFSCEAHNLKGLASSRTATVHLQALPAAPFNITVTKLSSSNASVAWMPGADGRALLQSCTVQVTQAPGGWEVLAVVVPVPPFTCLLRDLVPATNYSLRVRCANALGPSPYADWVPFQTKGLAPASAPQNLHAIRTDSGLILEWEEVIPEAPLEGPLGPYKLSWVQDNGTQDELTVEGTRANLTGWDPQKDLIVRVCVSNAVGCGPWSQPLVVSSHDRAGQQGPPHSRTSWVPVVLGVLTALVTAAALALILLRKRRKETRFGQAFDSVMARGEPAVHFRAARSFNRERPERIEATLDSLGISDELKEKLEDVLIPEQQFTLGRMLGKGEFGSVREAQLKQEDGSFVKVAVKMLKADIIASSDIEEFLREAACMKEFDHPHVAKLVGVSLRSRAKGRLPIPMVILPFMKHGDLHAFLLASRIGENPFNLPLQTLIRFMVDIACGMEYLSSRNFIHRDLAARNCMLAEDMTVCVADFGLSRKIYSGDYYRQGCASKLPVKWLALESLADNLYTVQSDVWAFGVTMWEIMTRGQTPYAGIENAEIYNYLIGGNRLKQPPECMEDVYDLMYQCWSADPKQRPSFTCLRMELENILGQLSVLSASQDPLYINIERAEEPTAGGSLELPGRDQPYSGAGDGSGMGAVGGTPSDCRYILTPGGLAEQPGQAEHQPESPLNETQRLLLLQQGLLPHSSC
# [20] = biological target: Fibroblast growth factor receptor 2 (Homo sapiens) (UniProt P21802); conditions: at 1 µM
# Sequence of Vascular endothelial growth factor receptor 1 (Homo sapiens) (P17948 whole entry): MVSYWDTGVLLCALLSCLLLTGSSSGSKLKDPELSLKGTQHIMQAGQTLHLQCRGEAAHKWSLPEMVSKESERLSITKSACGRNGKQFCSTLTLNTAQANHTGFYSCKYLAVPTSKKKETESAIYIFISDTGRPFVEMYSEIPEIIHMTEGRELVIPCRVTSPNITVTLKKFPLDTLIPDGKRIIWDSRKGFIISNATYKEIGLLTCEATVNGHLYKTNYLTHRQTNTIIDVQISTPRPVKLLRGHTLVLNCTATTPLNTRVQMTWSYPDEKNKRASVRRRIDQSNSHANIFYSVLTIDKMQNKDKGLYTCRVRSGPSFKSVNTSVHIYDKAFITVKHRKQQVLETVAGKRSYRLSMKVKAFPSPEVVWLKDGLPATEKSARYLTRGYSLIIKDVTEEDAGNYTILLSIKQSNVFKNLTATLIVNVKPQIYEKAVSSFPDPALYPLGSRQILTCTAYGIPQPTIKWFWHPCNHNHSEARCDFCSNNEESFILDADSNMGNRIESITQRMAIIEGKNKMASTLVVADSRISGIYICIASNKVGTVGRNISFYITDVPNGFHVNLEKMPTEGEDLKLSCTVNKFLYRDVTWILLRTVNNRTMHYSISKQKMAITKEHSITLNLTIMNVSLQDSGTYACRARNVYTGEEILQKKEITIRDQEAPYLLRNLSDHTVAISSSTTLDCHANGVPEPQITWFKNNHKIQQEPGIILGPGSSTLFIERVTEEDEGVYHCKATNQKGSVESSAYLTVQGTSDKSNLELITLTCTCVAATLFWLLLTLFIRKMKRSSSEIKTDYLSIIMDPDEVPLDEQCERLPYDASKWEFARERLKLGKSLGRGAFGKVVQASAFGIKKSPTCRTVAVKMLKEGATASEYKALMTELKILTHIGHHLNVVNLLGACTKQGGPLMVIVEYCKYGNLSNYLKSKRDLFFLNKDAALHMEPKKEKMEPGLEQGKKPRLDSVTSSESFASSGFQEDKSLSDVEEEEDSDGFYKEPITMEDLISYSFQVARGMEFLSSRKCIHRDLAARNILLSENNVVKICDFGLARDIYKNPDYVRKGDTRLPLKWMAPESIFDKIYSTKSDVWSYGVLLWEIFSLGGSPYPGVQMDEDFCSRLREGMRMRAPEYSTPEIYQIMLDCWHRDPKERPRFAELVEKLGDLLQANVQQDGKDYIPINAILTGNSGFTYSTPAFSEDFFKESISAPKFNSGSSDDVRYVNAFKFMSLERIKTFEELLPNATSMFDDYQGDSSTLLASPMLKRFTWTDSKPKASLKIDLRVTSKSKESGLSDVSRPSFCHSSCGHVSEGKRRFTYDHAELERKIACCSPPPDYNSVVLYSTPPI
# Sequence of Fibroblast growth factor receptor 3 (Homo sapiens) (P22607 23-806 limits assumed): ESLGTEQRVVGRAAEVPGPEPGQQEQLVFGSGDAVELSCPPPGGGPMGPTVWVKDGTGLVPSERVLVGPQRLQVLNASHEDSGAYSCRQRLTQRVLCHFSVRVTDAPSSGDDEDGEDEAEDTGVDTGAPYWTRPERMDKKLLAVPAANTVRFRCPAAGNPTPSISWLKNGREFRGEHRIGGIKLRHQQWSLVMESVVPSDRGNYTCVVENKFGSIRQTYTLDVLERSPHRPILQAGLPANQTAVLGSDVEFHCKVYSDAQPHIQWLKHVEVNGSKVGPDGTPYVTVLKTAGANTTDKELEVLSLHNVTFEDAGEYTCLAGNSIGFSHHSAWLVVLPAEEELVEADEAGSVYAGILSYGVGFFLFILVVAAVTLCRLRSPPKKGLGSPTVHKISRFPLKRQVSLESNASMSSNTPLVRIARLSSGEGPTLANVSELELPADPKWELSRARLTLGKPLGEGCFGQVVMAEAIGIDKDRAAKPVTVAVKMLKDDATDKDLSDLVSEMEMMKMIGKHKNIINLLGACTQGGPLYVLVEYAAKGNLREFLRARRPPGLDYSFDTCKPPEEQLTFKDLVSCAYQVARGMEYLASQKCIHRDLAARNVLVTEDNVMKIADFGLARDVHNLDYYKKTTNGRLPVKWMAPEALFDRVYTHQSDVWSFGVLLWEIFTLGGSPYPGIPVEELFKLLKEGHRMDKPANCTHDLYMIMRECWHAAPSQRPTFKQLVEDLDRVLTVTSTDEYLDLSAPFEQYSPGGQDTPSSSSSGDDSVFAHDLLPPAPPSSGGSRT
# Sequence of Tyrosine-protein kinase Fes/Fps (Homo sapiens) (P07332 whole entry): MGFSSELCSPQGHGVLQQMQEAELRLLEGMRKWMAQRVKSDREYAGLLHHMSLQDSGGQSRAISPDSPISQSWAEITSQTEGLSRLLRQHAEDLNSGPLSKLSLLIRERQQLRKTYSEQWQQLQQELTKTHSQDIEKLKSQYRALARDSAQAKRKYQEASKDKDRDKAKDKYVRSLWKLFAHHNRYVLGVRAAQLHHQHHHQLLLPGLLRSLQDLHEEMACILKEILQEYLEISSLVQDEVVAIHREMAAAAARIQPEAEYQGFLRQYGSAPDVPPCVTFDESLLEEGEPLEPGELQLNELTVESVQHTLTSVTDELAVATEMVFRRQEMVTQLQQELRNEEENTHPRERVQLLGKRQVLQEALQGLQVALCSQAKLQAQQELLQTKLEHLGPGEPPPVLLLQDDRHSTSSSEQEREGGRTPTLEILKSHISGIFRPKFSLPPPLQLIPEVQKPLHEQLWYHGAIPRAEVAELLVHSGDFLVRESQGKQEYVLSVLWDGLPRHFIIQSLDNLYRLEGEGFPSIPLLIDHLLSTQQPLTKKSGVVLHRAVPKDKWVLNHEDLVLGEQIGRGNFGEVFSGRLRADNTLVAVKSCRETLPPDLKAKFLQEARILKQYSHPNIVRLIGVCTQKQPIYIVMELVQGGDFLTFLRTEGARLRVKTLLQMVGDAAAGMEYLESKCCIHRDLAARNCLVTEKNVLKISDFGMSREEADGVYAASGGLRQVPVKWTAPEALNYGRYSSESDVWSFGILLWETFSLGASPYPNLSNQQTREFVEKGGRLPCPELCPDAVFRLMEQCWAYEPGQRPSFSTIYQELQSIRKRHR
# Sequence of Non-receptor tyrosine-protein kinase TYK2 (Homo sapiens) (P29597 whole entry): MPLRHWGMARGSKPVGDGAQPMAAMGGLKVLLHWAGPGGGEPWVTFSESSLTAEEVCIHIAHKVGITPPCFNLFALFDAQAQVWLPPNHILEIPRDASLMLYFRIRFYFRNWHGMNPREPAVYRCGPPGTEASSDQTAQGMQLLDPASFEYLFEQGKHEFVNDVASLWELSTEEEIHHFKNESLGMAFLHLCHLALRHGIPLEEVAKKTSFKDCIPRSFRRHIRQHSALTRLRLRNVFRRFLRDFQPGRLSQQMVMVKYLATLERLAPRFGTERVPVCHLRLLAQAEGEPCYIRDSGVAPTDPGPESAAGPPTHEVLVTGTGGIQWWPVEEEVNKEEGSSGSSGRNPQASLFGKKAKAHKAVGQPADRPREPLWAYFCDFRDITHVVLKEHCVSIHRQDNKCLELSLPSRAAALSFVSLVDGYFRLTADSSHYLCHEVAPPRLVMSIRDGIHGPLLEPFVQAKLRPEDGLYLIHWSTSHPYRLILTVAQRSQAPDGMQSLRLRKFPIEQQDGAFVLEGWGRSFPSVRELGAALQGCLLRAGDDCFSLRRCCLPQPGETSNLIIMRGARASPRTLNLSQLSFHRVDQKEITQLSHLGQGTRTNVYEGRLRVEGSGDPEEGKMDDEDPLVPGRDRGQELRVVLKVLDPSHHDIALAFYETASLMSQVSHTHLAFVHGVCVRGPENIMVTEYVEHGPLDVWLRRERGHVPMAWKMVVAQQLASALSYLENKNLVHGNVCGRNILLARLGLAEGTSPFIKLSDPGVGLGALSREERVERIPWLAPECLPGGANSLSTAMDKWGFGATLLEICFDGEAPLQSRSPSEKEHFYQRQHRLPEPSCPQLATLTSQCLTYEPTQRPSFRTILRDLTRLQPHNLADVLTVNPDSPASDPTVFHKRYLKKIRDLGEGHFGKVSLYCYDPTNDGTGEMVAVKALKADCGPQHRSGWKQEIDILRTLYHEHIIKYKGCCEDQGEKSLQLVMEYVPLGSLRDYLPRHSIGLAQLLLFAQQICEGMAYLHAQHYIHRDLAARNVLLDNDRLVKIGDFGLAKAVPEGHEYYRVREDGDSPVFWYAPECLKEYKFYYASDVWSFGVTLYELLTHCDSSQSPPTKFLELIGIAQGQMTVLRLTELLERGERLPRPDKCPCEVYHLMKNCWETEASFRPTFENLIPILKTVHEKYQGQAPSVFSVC
# Sequence of Fibroblast growth factor receptor 4 (Homo sapiens) (P22455 22-802 limits assumed): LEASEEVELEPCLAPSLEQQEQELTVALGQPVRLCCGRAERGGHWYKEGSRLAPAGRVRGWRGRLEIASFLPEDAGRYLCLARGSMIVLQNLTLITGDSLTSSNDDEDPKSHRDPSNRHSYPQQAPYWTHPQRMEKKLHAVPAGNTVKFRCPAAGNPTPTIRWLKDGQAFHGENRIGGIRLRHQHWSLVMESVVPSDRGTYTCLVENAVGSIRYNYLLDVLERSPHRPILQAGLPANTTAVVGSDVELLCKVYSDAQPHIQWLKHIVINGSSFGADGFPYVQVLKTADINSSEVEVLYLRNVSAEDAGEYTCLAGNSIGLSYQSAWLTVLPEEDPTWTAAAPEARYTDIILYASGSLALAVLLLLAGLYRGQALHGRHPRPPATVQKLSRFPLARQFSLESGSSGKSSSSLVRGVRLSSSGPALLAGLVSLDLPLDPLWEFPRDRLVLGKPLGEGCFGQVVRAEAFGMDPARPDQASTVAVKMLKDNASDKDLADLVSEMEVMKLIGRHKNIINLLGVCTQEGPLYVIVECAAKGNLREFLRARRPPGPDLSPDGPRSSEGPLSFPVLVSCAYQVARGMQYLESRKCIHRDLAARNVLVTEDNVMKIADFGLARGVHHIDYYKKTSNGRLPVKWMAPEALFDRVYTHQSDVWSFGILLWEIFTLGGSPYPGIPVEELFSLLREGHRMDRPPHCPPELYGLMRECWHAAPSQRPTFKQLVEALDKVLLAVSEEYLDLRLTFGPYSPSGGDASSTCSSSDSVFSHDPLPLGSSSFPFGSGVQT
SMILES,inhibition [1],inhibition [2],inhibition [3],inhibition [4],inhibition [5],inhibition [6],inhibition [7],inhibition [8],inhibition [9],inhibition [10],inhibition [11],inhibition [12],inhibition [13],inhibition [14],inhibition [15],inhibition [16],inhibition [17],inhibition [18],inhibition [19],inhibition [20]
NC(=O)c1sc(-n2cnc3cc(C(F)(F)F)ccc32)cc1OCc1ccccc1Br,6.44%,2.76%,1.99%,-2.05%,1.74%,2.24%,1.69%,2.38%,2.01%,-0.34%,2.13%,2.99%,-0.46%,-0.01%,0.18%,3.13%,-3.16%,-3.05%,1.7%,
COc1cc(C=NNc2ncnc3c2cnn3Cc2ccccc2)ccc1O,4.33%,-4.54%,-3.75%,-3.93%,-5.25%,-7.09%,-3.23%,-2.85%,-3.36%,4.03%,11.8%,52.1%,-1.46%,1.82%,-1.99%,-1.02%,-4.43%,-1.56%,-1.07%,-2.01%
CCn1c(-c2nonc2N)nc2c(C#CCN)ncc(OCCCN)c21,6.76%,-1.95%,-1.62%,-2.75%,2.12%,-1.49%,-4.55%,-3.83%,-2.34%,0.77%,5.41%,1.7%,0.25%,0.93%,1.97%,0.52%,2.12%,5.33%,-0.44%,0.4%
NS(=O)(=O)c1ccc(N/C=C2\C(=O)Nc3ccc4ncsc4c32)cc1,13.1%,3.55%,7.01%,5.4%,32.8%,18.8%,17.1%,56.7%,1.61%,5.81%,2.87%,21.6%,7.41%,50.6%,32.8%,79.5%,40.4%,41%,3.07%,53.3%
CCn1c(-c2nonc2N)nc2c(C#CC(C)(C)O)ncc(OC[C@@H]3CCCN3)c21,0.7%,2.01%,4.12%,-0.74%,0.08%,-1.27%,-3.24%,0.67%,2.54%,2.23%,1.47%,2.16%,1.39%,17.4%,-1%,-0.61%,-6.46%,-1.89%,-1.01%,0.8%
Fc1ccc(-c2ncn(C3CCNCC3)c2-c2ccnc(Oc3ccccc3)n2)cc1,0.16%,1.02%,1.03%,-5.35%,-7.09%,-0.63%,-1.57%,-4.55%,-2.7%,-3.96%,1.86%,4.87%,1.35%,2.72%,-0.44%,0.52%,-4.18%,-4.41%,1.92%,-3.24%
Cc1cc(-c2ccco2)cc(C)c1/C=C/c1cncc(-c2nn[nH]n2)c1,7.85%,1.75%,1.63%,-0.88%,2.5%,1.69%,-0.36%,3.17%,1.4%,1.04%,3.13%,6.29%,-0.74%,1.77%,1.31%,1.79%,-3.95%,2.63%,0.37%,1.54%
